# FLuc modulator = qHTS profiling assay for firefly luciferase inhibitor/activator using purifed enzyme and Km concentrations of substrates (counterscreen for miR-21 project). Potency, µM (series often up to 57.5 µM), for the others: at the highest dose activity change, negative = inhibition, actives largely listed as inhibitors. purified FLuc, Km substrates, luminescence inhibition. AID 588342, 2011. 360,000 compounds, 6.9% hits;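 also: plate controls were vehicle for no effect and reference inhibitor for full effect; nearly all actives have a fitted effect of over 55% in size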
# Target sequence (P08659 whole entry, looked up): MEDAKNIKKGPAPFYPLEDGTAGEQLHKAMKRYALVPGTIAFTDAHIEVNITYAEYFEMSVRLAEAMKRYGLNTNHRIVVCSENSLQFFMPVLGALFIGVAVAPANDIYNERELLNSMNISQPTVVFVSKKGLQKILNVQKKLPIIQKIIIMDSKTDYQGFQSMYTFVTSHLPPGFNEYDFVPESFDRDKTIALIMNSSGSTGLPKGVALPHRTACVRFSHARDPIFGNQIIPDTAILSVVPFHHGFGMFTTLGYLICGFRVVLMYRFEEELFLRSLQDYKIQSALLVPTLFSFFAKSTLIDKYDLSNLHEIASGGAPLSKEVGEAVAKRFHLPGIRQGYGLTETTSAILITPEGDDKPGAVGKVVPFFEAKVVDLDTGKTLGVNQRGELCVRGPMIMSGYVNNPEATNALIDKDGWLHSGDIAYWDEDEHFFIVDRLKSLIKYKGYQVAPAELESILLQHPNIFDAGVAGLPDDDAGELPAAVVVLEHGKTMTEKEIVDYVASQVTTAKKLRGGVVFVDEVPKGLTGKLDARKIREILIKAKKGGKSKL
#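 Purified P. pyralis luciferase (10nM final) with 10uM D-luciferin and 10uM ATP (Km levels) in 50mM Tris acetate pH 7.5, 10mM Mg acetate, 0.01% Tween-20, 0.05% BSA; qHTS 6-point titration, ~60 µM downward; luminescence read.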
# Rab9 promoter act = qHTS Assay for Rab9 Promoter Activators | Huh7 Rab9 promoter-luciferase reporter, luminescence, 24 h | Potency, µM (top dose mostly 9.22 µM), for the others: at the top dose activation, negative = inhibition, actives largely listed as activators | 320,000 compounds, 2.8% hits | AID 485297, 2010; also: % of control where 0% means no effect; nearly all actives have a fitted effect of over 60% in size
#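 Huh7 cells stably carrying a Rab9 promoter-luciferase reporter, 1500 cells per well in OP-MEM I with 10% FBS, treated with compound 24 hours at 37C. Luciferase activity read by luminescence after 10 minutes with Amplite reagent.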
# SMN2 splice up = qHTS Assay for Enhancers of SMN2 Splice Variant Expression | HEK293 SMN2-luciferase splicing reporter, luminescence, 30-36 h | Potency, µM (doses to about 46.1 µM), for inactives: at the highest dose activity change, positive = activation, most hits filed as activators | 210,000 compounds, 2.8% hits; also: % of control where 0% means no effect; nearly all actives have a fitted effect of over 55% in size
#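 qHTS luciferase splicing reporter: luminescence rises when SMN2 exon 7 is included in transfected HEK293 cells. Compound exposure lasted 30-36 h at 37C, with 4.5 mM final sodium butyrate as control, followed by a ONE-Glo read.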
# ELG1 genotox = qHTS screen for small molecules that induce genotoxicity in human embryonic kidney (HEK293T) cells expressing luciferase-tagged ELG1 | HEK293T ELG1-luciferase reporter, luminescence, 16 h | 330,000 compounds, 1.3% hits | Potency, µM (doses to about 46 µM), for the others: at the highest dose activity change, positive = activation, most hits filed as activators | AID 504466, 2011; also: % of control where 0% means no effect; nearly all actives have a fitted effect of over 60% in size
#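 Screening used a luciferase reporter fused to human ELG1 in HEK293T cells. Luminescence was read on a CCD plate imager after 16 hr exposure and 30 min ONE-Glo incubation.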
# NPC1 prom act = qHTS Assay for NPC1 Promoter Activators; Huh7 NPC1 promoter luciferase reporter, 24 h; Potency, µM (titrated, usually from 9.22 µM), inactives show at the top dose activation, actives largely listed as activators; 320,000 compounds, 2.4% hits; AID 485313, 2010; also: % of control where 0% means no effect; nearly all actives have a fitted effect of over 60% in size
#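 Huh7 cells stably carrying NPC1 promoter–luciferase, plated in Opti-MEM with 10% FBS for 2 h, were exposed to compound in DMSO for 24 h at 37 °C; luciferase reagent was added for 10 min and luminescence read.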
# Luc counter = Counterscreen for Luciferase (Kinase-Glo TM) Inhibition | Luciferin 4-monooxygenase (Photuris pensylvanica), Q27757 | Kinase-Glo luciferase, ATP luminescence, 8 min | Potency, µM (top dose mostly 38.3 µM), without a hit: at the top dose activity change, negative = inhibition, most hits filed as inhibitors | 200,000 compounds, 0.28% hits | AID 1379, 2008; also: % is scaled to controls: 0 for no effect and ±100 for the full control effect; nearly all actives have a fitted effect of over 60% in size
#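 Substrate mix (final 50 mM imidazole pH 7.2, 50 mM KCl, 7 mM MgCl2, 10 uM ATP, 0.01% Tween 20, 0.05% BSA) plus pin-tool compound, then Kinase-Glo detection mix; 8 min ambient, luminescence read.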
# The depositor's hits bear a star; ? = inconclusive; nt = no result shown; [ ] = another dose, or the depositor's remark. In the library only some 7.3% were active in any assay of this set; here they are far more common. Calls follow the shape of the dose curve; as a rule, active = well fitted curve in the direction sought with a large enough effect; inconclusive = small, poorly fitted or top-dose-only effect, or another doubt; inactive = no such curve, though single readings can be large; an effect the other way counts as inactive or inconclusive. Potency is read from the fitted curve at half-maximal effect.
SMILES,FLuc modulator,Rab9 promoter act,SMN2 splice up,ELG1 genotox,NPC1 prom act,Luc counter
Cc1cc2nc(CS)[nH]c2cc1C,4.8µM*,12%,nt,4%,8%,nt
COc1cccc(/C=C/c2ccccn2)c1O,3µM*,2.8µM*,nt,7.3µM*,1.3µM*,nt
Cn1ccc(C(=O)NC(=S)Nc2ccc([N+](=O)[O-])cc2O)n1,12µM*,2.8µM*,nt,12µM*,2.2µM*,nt
Cn1c(NNC(=O)CCC2CCCCC2)cc(=O)n(C)c1=O,-24%,-9%,-5%,-3%,1%,9%
Cc1ccc(C(C)NC(=O)C2CCCO2)cc1C (centres undefined),6%,-2%,2%,5%,6%,-1%
CCOc1ccc(NC(=S)NCc2nc3ccccc3[nH]2)cc1,-10%,-3%,11%,6%,-2%,0%
c1ccc(CCn2nnc3ccccc32)cc1,11µM*,3.2µM*,nt,?,3.2µM*,nt
CCOc1ccc(NC(=O)Nc2ccc3nsnc3c2)cc1,?,30%,20%,-3%,13%,1%
COc1ccccc1CNC(=O)COc1ccccc1C(=O)c1cnn(-c2ccccc2)c1,9.5µM*,17%,nt,7%,16%,nt
O=C(c1ccccc1)n1ccn(-c2ccccc2)c1=S,-12%,-2%,-13%,0%,1%,-3%
O=C(N/N=C/c1ccccc1O)c1cccc2ccccc12,?,-39%,nt,24%,-34%,nt
COc1ccc(-c2cc3c(=O)n(CC(=O)NCc4ccc(C)cc4)ncn3n2)cc1,-17%,16%,nt,?,3%,nt
COC(=O)c1sc(-c2ccccc2)cc1NC(C)=O,?,2%,0%,0%,-1%,-2%
COc1ccc(NC(=O)CSc2nnc(NC(=O)c3ccco3)s2)cc1,15µM*,16%,?,17%,14%,-4%
O=c1c2ccccc2nc(COc2ccccc2)n1/N=C/c1ccc(O)cc1O,17µM*,-3%,nt,-3%,-3%,nt
CC(C)(C)NC(=O)c1cc(NC(=O)c2cccs2)cc(NC(=O)c2cccs2)c1,-18%,2%,nt,-24%,12%,nt
COc1ccccc1C(=O)Nc1onc2c1CCCC2,2.7µM*,nt,3.5µM*,nt,nt,nt
O=C(Nc1ccc2c(c1)OCO2)N1CCCC1,-18%,17%,?,9%,13%,-2%
Cc1nc2oc3ccc(F)cc3c(=O)c2cc1C(=O)O,?,-7%,nt,6%,-1%,nt
COC(=O)c1ccc(COc2ccc(-c3nnn(CC(=O)NC(C)(C)C)n3)cc2)cc1,1%,-9%,14µM*,?,-2%,-1%
Cc1ccc(NC(=O)CCC(=O)N2CCOc3ccccc32)c(Cl)c1,-21%,-1%,nt,0%,7%,nt
COc1cccc(NC(=O)CCC(=O)Nc2cc(OC)c(NC(=O)c3cccs3)cc2OC)c1,-1%,0%,nt,-8%,-5%,nt
CCn1c(C)nc2cc(C(=O)NNC(=S)Nc3ccc(Cl)cc3Cl)ccc21,?,-1%,-8%,-4%,3%,1%
COc1ccccc1NC(=O)c1cc2cc(Br)ccc2oc1=N,4.8µM*,-1%[1.84 µM],nt,2%,26%,nt
COc1ccc(C(=O)Nc2ccc3oc(-c4cccc5c(Br)cccc45)nc3c2)cc1,1%,nt,-4%,nt,nt,nt
SMILES,FLuc modulator,Rab9 promoter act,SMN2 splice up,ELG1 genotox,NPC1 prom act,Luc counter
Cc1cc(C)n2cc(CSc3nncn3C)nc2n1,-1%,-4%,7%,3%,-2%,5%
O=C1N/C(=C\c2ccc(O)cc2)C(O)=C1C=NCc1ccccc1,12µM*,-7%,-21%,13%,-14%,-1%
CCOc1ccc(CNc2ccc(CNc3ncn[nH]3)cc2)cc1,-5%,-3%,-30%,-7%,0%,0%
CS(=O)(=O)N1CCN(c2ccc(NC(=O)Cc3ccccc3)cc2)CC1,3%,0%,-8%,-2%,10%,20%
C=CCNC(=O)c1cc(-c2cccs2)on1,13µM*,nt,nt,nt,nt,nt
Cc1ccc(O)c(NC(=O)C2CCCCC2)c1,-15%,0%,nt,2%,10%,nt
Cc1ccc(NC(=O)C2CCCCC2)c(O)c1,?,10%,nt,9%,2%,-4%
Cc1ccc(C)c(N(C(=O)CCC(=O)Nc2cc(C)on2)C(C(=O)NC2CCCC2)c2ccco2)c1 (centres undefined),-3%,6%,-7%,-8%,-4%,2%
COc1ccccc1N1CCN(/N=C/c2ccc(OC)c(OC)c2OC)CC1,-2%,1%,6%,0%,0%,3%
O=C(Nc1cccc(-c2nc3cccnc3s2)c1)c1cccnc1Cl,17µM*,23%,nt,-7%,22%,nt
COc1cc(SC)ccc1C(=O)Nc1c(Cl)cncc1Cl,-2%,-28%,5%,-5%,0%,-4%
Nc1cccc(-c2nc3ccc(C(=O)c4ccccc4)cc3[nH]2)c1,0.76µM*,24%,nt,?,18%,nt
COc1ccc(/C(C#N)=C/c2ccccn2)cc1,4.8µM*,1.4µM*,nt,?,2µM*,nt
COc1cccc(/C=N/NC(=O)CSc2nnc(C)n2-c2ccccc2)c1O,17µM*,-3%,-25%,-4%,-9%,-4%
CC(=O)C(Cc1ccc(Cl)nc1)Cc1ccc(Cl)nc1,2%,-3%,nt,0%,-1%,4%
Cc1cccc(CC2C(=O)Nc3ccccc32)c1 (centres undefined),-2%,nt,nt,nt,nt,nt
Cn1cc(/C=C2/SC(=O)N(c3ccccc3)C2=O)c2ccccc21,6µM*,6.3µM*,13%,3%,?,1%
COc1cc(/C=N/OCC(=O)NC2CCCCC2C)ccc1OCc1ccc(Cl)cc1 (centres undefined),6.7µM*,2.8µM*,?,18µM*,?,2%
CNC(=O)Cn1ncc2c(C)n(Cc3ccc(C)cc3)c(C)c2c1=O,-1%,4%,-21%,2%,-5%,5%
CCOc1ccc(NC(=O)c2ccccc2OCC(=O)c2ccccc2)cc1,2.1µM*,?,-12%,15%,23%,8%
COc1ccc2oc(C(=O)NCCc3ccccc3)c(C)c2c1,?,?,nt,?,0.45µM*,nt
CC(=O)c1cccc(NC(=O)c2noc3c2CCc2ccccc2-3)c1,2.4µM*,2.5µM*,3.5µM*,?,4µM*,-1%
COCc1cc(=O)[nH]c(Nc2nc3ccc(C)cc3o2)n1,17µM*,28%,5%,23µM*,23%,-6%

# Screening data: PubChem BioAssay, National Center for Advancing Translational Sciences (NCATS)
